According to the supplement of paper PMC6555819:

How the values were obtained:
Assay in all cases: PBM binding z-score (relative to random genomic background probes); higher = stronger binding; sequences stand for … in GC…GCGATTGACAGCGTAGAATGAAGG
[1] = system: FXR:RXRa (NR concentration 270 nM, RXRa partner concentration 90 nM)
Outline: (§1)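 Binding z-scores were set against random background probes. The data came from custom Agilent 4×180K protein-binding microarrays carrying double-stranded probes with 34-nt variable regions, incubated 1 h with ligand-free nuclear receptor dimers. Partner-specific antibodies detected binding, and scanned fluorescence was regression-normalized.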

[2] = system: LXRa:RXRa (NR concentration 270 nM, RXRa partner concentration 90 nM)
Outline: as §1

[3] = system: LXRa homodimer (NR concentration 270 nM)
Outline: as §1

[4] = system: LXRb:RXRa (NR concentration 270 nM, RXRa partner concentration 90 nM)
Outline: as §1

[5] = system: LXRb homodimer (NR concentration 270 nM)
Outline: as §1

[6] = system: PPARa:RXRa (NR concentration 270 nM, RXRa partner concentration 90 nM)
Outline: as §1

[7] = system: PPARg:RXRa (NR concentration 180 nM, RXRa partner concentration 90 nM)
Outline: as §1

[8] = system: PPARg:RXRa 270nM:90nM, anti-RXR (NR concentration 270 nM, RXRa partner concentration 90 nM)
Outline: as §1

[9] = system: PPARg:RXRa 30nM:10nM, anti-RXR (NR concentration 30 nM, RXRa partner concentration 10 nM)
Outline: as §1

[10] = system: PPARg:RXRa 90nM:30nM, anti-RXR (NR concentration 90 nM, RXRa partner concentration 30 nM)
Outline: as §1

[11] = system: PPARg:RXRa DBDmut IVT, anti-RXR (DBD mutation: RXRa K156A/R161A, NR concentration 270 nM, RXRa partner concentration 90 nM)
Outline: as §1

[12] = system: PPARg:RXRa IVT, anti-PPARg (NR concentration 270 nM, RXRa partner concentration 90 nM)
Outline: as §1

[13] = system: PPARg DBDmut:RXRa IVT, anti-PPARg (DBD mutation: PPARg1 K132A/R137A, NR concentration 270 nM, RXRa partner concentration 90 nM)
Outline: as §1

[14] = system: PPARg DBDmut IVT, anti-PPARg (DBD mutation: PPARg1 K132A/R137A, NR concentration 270 nM)
Outline: as §1

[15] = system: PPARg homodimer (NR concentration 180 nM)
Outline: as §1

[16] = system: PXR:RXRa (NR concentration 270 nM, RXRa partner concentration 90 nM)
Outline: as §1

[17] = system: PXR homodimer (NR concentration 270 nM)
Outline: as §1

[18] = system: RARa:RXR (NR concentration 270 nM, RXRa partner concentration 90 nM)
Outline: as §1

[19] = system: RARa homodimer (NR concentration 270 nM)
Outline: as §1

[20] = system: RARb:RXRa (NR concentration 270 nM, RXRa partner concentration 90 nM)
Outline: as §1

CCAGACAGGTAAGAAGGTAACTCAGCCTCGATTA
PBM binding z-score [1]: 0.251 | PBM binding z-score [2]: 0.138 | PBM binding z-score [3]: -0.169 | PBM binding z-score [4]: 0.0955 | PBM binding z-score [5]: -0.296 | PBM binding z-score [6]: 0.0886 | PBM binding z-score [7]: 0.35 | PBM binding z-score [8]: -0.153 | PBM binding z-score [9]: -0.728 | PBM binding z-score [10]: -0.359 | PBM binding z-score [11]: 0.139 | PBM binding z-score [12]: -0.122 | PBM binding z-score [13]: -0.475 | PBM binding z-score [14]: -0.368 | PBM binding z-score [15]: 0.961 | PBM binding z-score [16]: 0.129 | PBM binding z-score [17]: 0.112 | PBM binding z-score [18]: 0.274 | PBM binding z-score [19]: 0.51 | PBM binding z-score [20]: 0.0631

CCTACTGGGCCAAAAAGGTCATTAATGCCGATAA
PBM binding z-score [1]: 2.98 | PBM binding z-score [2]: 3.74 | PBM binding z-score [3]: 2.97 | PBM binding z-score [4]: 4.21 | PBM binding z-score [5]: 0.494 | PBM binding z-score [6]: 4.39 | PBM binding z-score [7]: 2.98 | PBM binding z-score [8]: 3.7 | PBM binding z-score [9]: 1.44 | PBM binding z-score [10]: 2.96 | PBM binding z-score [11]: 3.72 | PBM binding z-score [12]: 3.94 | PBM binding z-score [13]: 0.336 | PBM binding z-score [14]: 0.139 | PBM binding z-score [15]: 3.45 | PBM binding z-score [16]: 4.39 | PBM binding z-score [17]: 3.17 | PBM binding z-score [18]: 5.01 | PBM binding z-score [19]: 1.3 | PBM binding z-score [20]: 3.64

CTCGAAAGGTCGTGCTAAGGTGAGTATACCAAAC
PBM binding z-score [1]: 5.5 | PBM binding z-score [2]: 4.12 | PBM binding z-score [3]: 0.337 | PBM binding z-score [4]: 3.46 | PBM binding z-score [5]: 0.12 | PBM binding z-score [6]: 5.03 | PBM binding z-score [7]: 3.4 | PBM binding z-score [8]: 4.54 | PBM binding z-score [9]: 1.67 | PBM binding z-score [10]: 3.46 | PBM binding z-score [11]: 0.626 | PBM binding z-score [12]: 2.19 | PBM binding z-score [13]: 0.542 | PBM binding z-score [14]: 0.415 | PBM binding z-score [15]: 2.51 | PBM binding z-score [16]: 3.71 | PBM binding z-score [17]: 0.449 | PBM binding z-score [18]: 5.09 | PBM binding z-score [19]: 0.258 | PBM binding z-score [20]: 4.05

CACACTAGGTCACCGGAAGGTCAAAGTCCGCATG
PBM binding z-score [1]: 6.4 | PBM binding z-score [2]: 6.18 | PBM binding z-score [3]: 6.43 | PBM binding z-score [4]: 5.72 | PBM binding z-score [5]: 2.16 | PBM binding z-score [6]: 6.24 | PBM binding z-score [7]: 8.71 | PBM binding z-score [8]: 7.07 | PBM binding z-score [9]: 4.59 | PBM binding z-score [10]: 6.32 | PBM binding z-score [11]: 7.26 | PBM binding z-score [12]: 8.19 | PBM binding z-score [13]: 3.49 | PBM binding z-score [14]: 0.952 | PBM binding z-score [15]: 7.05 | PBM binding z-score [16]: 6.16 | PBM binding z-score [17]: 2.43 | PBM binding z-score [18]: 7.66 | PBM binding z-score [19]: 2.69 | PBM binding z-score [20]: 5.52

CGTCCAAGGTCAAAGCTAGGTCAGTGAAAGCATT
PBM binding z-score [1]: 7.24 | PBM binding z-score [2]: 5.98 | PBM binding z-score [3]: 2.25 | PBM binding z-score [4]: 4.54 | PBM binding z-score [5]: 1.44 | PBM binding z-score [6]: 5.65 | PBM binding z-score [7]: 4.63 | PBM binding z-score [8]: 5.54 | PBM binding z-score [9]: 1.86 | PBM binding z-score [10]: 4.09 | PBM binding z-score [11]: 3.82 | PBM binding z-score [12]: 4.33 | PBM binding z-score [13]: 0.45 | PBM binding z-score [14]: -0.526 | PBM binding z-score [15]: 5.95 | PBM binding z-score [16]: 5.09 | PBM binding z-score [17]: 1.62 | PBM binding z-score [18]: 6.21 | PBM binding z-score [19]: 1.19 | PBM binding z-score [20]: 5.31

ATCTCTAGTTAAGACTCAGTTCAGTGAAGAACGC
PBM binding z-score [1]: 0.381 | PBM binding z-score [2]: 0.546 | PBM binding z-score [3]: 0.699 | PBM binding z-score [4]: 0.459 | PBM binding z-score [5]: 0.922 | PBM binding z-score [6]: -0.0115 | PBM binding z-score [7]: -0.0269 | PBM binding z-score [8]: 0.419 | PBM binding z-score [9]: 0.293 | PBM binding z-score [10]: 0.347 | PBM binding z-score [11]: 0.356 | PBM binding z-score [12]: 0.194 | PBM binding z-score [13]: 1.65 | PBM binding z-score [14]: 1.35 | PBM binding z-score [15]: 1.07 | PBM binding z-score [16]: 1.23 | PBM binding z-score [17]: 2.02 | PBM binding z-score [18]: 0.831 | PBM binding z-score [19]: 1.93 | PBM binding z-score [20]: 0.235
